PubChem BioAssay (Tox21)
“And” between values parts separate entries of the source, which are not always exact repeats. Identical values can stand only once. A structure can be active in one record and inactive in another. The source made the active and inactive calls. A call without a number means that no potency is given here. Unless noted, calls come from the whole dose curve; as a rule, active = well fitted curve in the direction sought with a large enough effect in the repeat runs; inconclusive = weak or mixed curves; inactive = no such curve, though single readings can be large; an effect the other way counts as inactive or inconclusive.

Tests used:
[1] = qHTS assay to identify small molecule antagonists of the glucocorticoid receptor (GR) signaling pathway - cell viability counter screen (AID 720693); note: nearly all actives have a fitted effect of over 55% in size; note: potency is the fitted concentration of half-maximal effect
[2] = qHTS assay for identifying genotoxic compounds that show differential cytotoxicity against isogenic chicken DT40 cell lines with known DNA damage response pathways - wild type cell line (AID 743012); note: nearly all actives have a fitted effect of over 60% in size; note: potency is the fitted concentration of half-maximal effect
In short: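 Parental DNA repair-proficient DT40 cells, 300 per well, were pre-incubated ~0.5 h at 37 C/5% CO2, pin-dosed with compounds in DMSO, then incubated 40 h. Viability was read as CellTiter-Glo luminescence after 30 min at room temperature.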

[3] = qHTS assay for identifying genotoxic compounds that show differential cytotoxicity against isogenic chicken DT40 cell lines with known DNA damage response pathways - Rad54/Ku70 mutant cell line (AID 743015); note: nearly all actives have a fitted effect of over 60% in size; note: potency is the fitted concentration of half-maximal effect
[4] = qHTS assay to identify small molecule antagonists of the androgen receptor (AR) signaling pathway - cell viability counter screen (AID 743033; note: nearly all actives have a fitted effect of over 45% in size; note: potency is the fitted concentration of half-maximal effect)
[5] = qHTS assay to identify small molecule antagonists of the androgen receptor (AR) signaling pathway using the MDA cell line - cell viability counter screen (AID 743041; note: nearly all actives have a fitted effect of over 45% in size; note: potency is the fitted concentration of half-maximal effect)
In short: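 MDA-kb2 AR-luc cells (MMTV-luciferase, AR/GR responsive) treated with compounds plus R1881 agonist for 16 h at 37C. CellTiter-Fluor added at 15.5 h; fluorescence read after 30 min in the same wells.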

[6] = qHTS assay to identify small molecule antagonists of the thyroid receptor (TR) signaling pathway - cell viability counter screen (AID 743064); note: nearly all actives have a fitted effect of over 50% in size; note: potency is the fitted concentration of half-maximal effect
In short: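 Compounds were tested on GH3.TRE-Luc cells in the presence of T3 at 1 nM final. Following 23.5 h at 37 °C, cell viability was quantified by CellTiter-Fluor.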

[7] = qHTS assay to identify small molecule antagonists of the thyroid receptor (TR) signaling pathway (AID 743065); note: nearly all actives have a fitted effect of over 55% in size; note: potency is the fitted concentration of half-maximal effect
In short: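 GH3.TRE-Luc rat pituitary cells (two TREs driving luciferase) were dosed with compound, then stimulated with 1 nM T3 (final) for 23.5 h at 37 C. ONE-Glo luminescence was the read-out, with CellTiter-Fluor fluorescence as the cytotoxicity counter-screen.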

[8] = tested on: thyroid hormone receptor (rat, GH3 cells); assay: qHTS assay to identify small molecule agonists of the thyroid receptor (TR) signaling pathway (AID 743066; calls by dose curve)
[9] = biological target: Estrogen receptor (Homo sapiens) (UniProt P03372); assay: qHTS assay to identify small molecule antagonists of the estrogen receptor alpha (ER-alpha) signaling pathway (AID 743069; active = well fitted curve in the direction sought with a large enough effect in the signal ratio in the repeat runs, not every such curve was filed as active; inconclusive = weak or mixed curves, or effect the other way; inactive = no such curve, though single readings can be large or run the other way; the % refers to the signal ratio; note: potency is the fitted concentration of half-maximal effect)
In short: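 HEK293 ER-alpha-UAS-bla GripTite cells, held overnight in 2% charcoal-stripped FBS, 5,000 cells/well, preincubated 4 h, then compound plus 17beta-estradiol for 18 h at 37C. Beta-lactamase read by LiveBLAzer B/G FRET substrate, 2 h at room temperature.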

[10] = qHTS assay to identify small molecule antagonists of the estrogen receptor alpha (ER-alpha) signaling pathway - cell viability counter screen (AID 743074; calls by dose curve;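 note: HEK293 cells carrying ER-alpha-UAS-bla reporter stimulated with 17beta-estradiol; nearly all actives have a fitted effect of over 45% in size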; note: potency is the fitted concentration of half-maximal effect)
[11] = biological target: Estrogen receptor (Homo sapiens) (UniProt P03372); assay: qHTS assay to identify small molecule agonists of the estrogen receptor alpha (ER-alpha) signaling pathway (AID 743075; calls by dose curve; note: potency is the fitted concentration of half-maximal effect)
[12] = biological target: Estrogen receptor (Homo sapiens) (UniProt P03372); assay: qHTS assay to identify small molecule agonists of the estrogen receptor alpha (ER-alpha) signaling pathway using the BG1 cell line (AID 743079); note: nearly all actives have a fitted effect of over 20% in size; note: potency is the fitted concentration of half-maximal effect
[13] = qHTS assay to identify small molecule antagonists of the estrogen receptor alpha (ER-alpha) signaling pathway using the BG1 cell line - cell viability counter screen (AID 743081);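 note: compound given together with 17beta-estradiol as the ER stimulus; nearly all actives have a fitted effect of over 45% in size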; note: potency is the fitted concentration of half-maximal effect
[14] = biological target: Aromatase (Homo sapiens) (UniProt P11511); assay: qHTS assay to identify aromatase inhibitors (AID 743083); note: nearly all actives have a fitted effect of over 55% in size; note: potency is the fitted concentration of half-maximal effect
[15] = qHTS assay to identify small molecule antagonists of the estrogen receptor alpha (ER-alpha) signaling pathway using the BG1 cell line (AID 743080; calls by dose curve;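 note: BG1 cells stimulated with 17beta-estradiol alongside compound; series mostly up to about 70 µM; nearly all actives have a fitted effect of over 25% in size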)
In short: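 Quantitative HTS on the Tox21 10K library: BG1 cells with endogenous ER-alpha and ERE-luciferase reporter, 17beta-estradiol stimulation, 21.5 h compound exposure, luminescence endpoint with parallel fluorescence cytotoxicity counter-read.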

[16] = qHTS assay for identifying genotoxic compounds that show differential cytotoxicity against isogenic chicken DT40 cell lines with known DNA damage response pathways - Rev3 mutant cell line (AID 743014); note: nearly all actives have a fitted effect of over 55% in size; note: potency is the fitted concentration of half-maximal effect
[17] = biological target: Androgen receptor (Homo sapiens) (UniProt P10275); assay: qHTS assay to identify small molecule antagonists of the androgen receptor (AR) signaling pathway (AID 743035; active = well fitted inhibition curve with a large enough effect in the signal ratio in the repeat runs, not every such curve was filed as active; inconclusive = weak or mixed curves, or effect the other way; inactive = no such curve, though single readings can be large or run the other way; the % refers to the signal ratio; note: potency is the fitted concentration of half-maximal effect)
In short: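 HEK293 cells stably carrying a UAS-driven beta-lactamase reporter (AR-UAS-bla GripTite) were plated for 4 h at 37C, then given compound and the agonist R1881 and incubated 16 h. Reporter activity was read by LiveBLAzer B/G FRET fluorescence after 2 h at room temperature.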

[18] = biological target: Androgen receptor (Homo sapiens) (UniProt P10275); assay: qHTS assay to identify small molecule agonists of the androgen receptor (AR) signaling pathway (AID 743036; active = well fitted activation curve with a large enough effect in the signal ratio in the repeat runs, with a control signal flat, not every such curve was filed as active; inconclusive = weak or mixed curves, or effect the other way; inactive = no such curve, though single readings can be large or run the other way; the % refers to the signal ratio)
In short: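 Beta-lactamase under UAS control, stably integrated in HEK293 GripTite cells, reports receptor activation. After 16 h compound treatment, cells received FRET substrate for 2 h at room temperature before fluorescence reading.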

[19] = biological target: Androgen receptor (Homo sapiens) (UniProt P10275); assay: qHTS assay to identify small molecule agonists of the androgen receptor (AR) signaling pathway using the MDA cell line (AID 743040; note: nearly all actives have a fitted effect of over 20% in size)
In short: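 MDA-kb2 breast carcinoma cells carrying MMTV-luciferase (responsive to AR and GR), plated 5 h then treated 16 h with compounds at 37C, 0% CO2. Read-out was ONE-Glo luminescence after 30 min at room temperature.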

[20] = biological target: Androgen receptor (Homo sapiens) (UniProt P10275); assay: qHTS assay to identify small molecule antagonists of the androgen receptor (AR) signaling pathway using the MDA cell line (AID 743042; note: nearly all actives have a fitted effect of over 55% in size; note: potency is the fitted concentration of half-maximal effect)
In short: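 MDA-kb2 breast carcinoma cells carrying MMTV-luciferase (AR/GR responsive) were co-treated with compounds and the agonist R1881 for 16 h at 37C. Inhibition read as ONE-Glo luminescence; CellTiter-Fluor fluorescence measured in parallel for cytotoxicity.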

Chain of Estrogen receptor (Homo sapiens) (P03372 whole entry, looked up): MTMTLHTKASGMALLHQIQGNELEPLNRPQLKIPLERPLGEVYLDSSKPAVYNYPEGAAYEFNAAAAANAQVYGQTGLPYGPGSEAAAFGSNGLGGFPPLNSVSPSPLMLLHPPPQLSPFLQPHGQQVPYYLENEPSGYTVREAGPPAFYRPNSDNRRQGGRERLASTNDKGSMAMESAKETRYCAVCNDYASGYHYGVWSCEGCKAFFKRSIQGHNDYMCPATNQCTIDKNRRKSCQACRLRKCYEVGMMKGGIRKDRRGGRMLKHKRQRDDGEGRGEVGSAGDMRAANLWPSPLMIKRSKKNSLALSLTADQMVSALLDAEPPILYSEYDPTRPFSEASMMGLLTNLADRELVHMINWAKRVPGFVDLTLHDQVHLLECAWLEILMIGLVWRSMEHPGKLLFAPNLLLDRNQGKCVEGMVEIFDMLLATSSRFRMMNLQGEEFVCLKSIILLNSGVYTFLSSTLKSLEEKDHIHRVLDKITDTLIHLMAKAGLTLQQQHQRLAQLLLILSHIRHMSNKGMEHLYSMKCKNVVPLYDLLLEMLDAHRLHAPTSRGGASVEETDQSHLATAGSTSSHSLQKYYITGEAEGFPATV
Chain of Androgen receptor (Homo sapiens) (P10275 whole entry, looked up): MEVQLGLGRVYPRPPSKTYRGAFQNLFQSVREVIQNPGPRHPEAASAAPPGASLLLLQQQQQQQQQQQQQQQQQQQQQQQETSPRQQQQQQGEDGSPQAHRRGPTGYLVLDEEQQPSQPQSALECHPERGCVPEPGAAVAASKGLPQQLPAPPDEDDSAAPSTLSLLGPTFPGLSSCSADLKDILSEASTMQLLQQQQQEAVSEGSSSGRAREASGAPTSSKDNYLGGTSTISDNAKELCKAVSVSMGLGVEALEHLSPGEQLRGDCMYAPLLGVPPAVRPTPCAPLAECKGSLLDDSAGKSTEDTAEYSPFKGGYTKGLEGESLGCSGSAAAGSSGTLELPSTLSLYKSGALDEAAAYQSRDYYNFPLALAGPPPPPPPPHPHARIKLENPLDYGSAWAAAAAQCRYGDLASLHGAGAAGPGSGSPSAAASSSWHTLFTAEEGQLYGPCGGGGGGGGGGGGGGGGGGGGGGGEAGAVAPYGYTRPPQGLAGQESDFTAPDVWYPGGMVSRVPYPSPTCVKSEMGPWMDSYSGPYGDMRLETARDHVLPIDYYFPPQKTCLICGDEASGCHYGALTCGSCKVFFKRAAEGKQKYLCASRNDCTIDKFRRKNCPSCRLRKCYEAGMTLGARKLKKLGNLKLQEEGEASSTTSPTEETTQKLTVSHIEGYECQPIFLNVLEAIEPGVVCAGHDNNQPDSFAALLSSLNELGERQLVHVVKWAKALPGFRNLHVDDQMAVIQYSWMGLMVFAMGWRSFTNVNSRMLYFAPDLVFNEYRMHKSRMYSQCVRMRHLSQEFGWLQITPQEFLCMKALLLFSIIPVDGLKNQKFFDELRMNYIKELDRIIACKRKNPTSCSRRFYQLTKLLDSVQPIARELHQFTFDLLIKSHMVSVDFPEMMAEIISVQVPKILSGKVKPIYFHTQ
Chain of Aromatase (Homo sapiens) (P11511 whole entry, looked up): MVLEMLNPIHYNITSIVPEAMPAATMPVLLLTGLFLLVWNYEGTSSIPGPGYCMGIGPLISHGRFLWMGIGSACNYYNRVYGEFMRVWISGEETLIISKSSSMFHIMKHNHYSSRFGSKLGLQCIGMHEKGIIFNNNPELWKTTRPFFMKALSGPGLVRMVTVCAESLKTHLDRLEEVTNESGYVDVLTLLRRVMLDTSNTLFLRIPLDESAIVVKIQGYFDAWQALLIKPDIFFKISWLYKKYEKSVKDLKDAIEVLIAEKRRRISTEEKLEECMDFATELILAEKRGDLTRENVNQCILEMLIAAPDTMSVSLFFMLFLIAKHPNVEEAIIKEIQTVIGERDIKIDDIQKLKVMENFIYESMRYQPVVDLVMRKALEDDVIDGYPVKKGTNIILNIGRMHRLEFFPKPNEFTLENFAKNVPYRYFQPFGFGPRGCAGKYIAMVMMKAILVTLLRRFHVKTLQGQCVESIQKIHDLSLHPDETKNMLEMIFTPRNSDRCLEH

| Compound | Potency [1] | Potency [2] | Potency [3] | Potency [4] | Potency [5] | Potency [6] | Potency [7] | Potency [8] | Potency [9] | Potency [10] | Potency [11] | Potency [12] | Potency [13] | Potency [14] | Potency [15] | Potency [16] | Potency [17] | Potency [18] | Potency [19] | Potency [20] |
| --- | --- | --- | --- | --- | --- | --- | --- | --- | --- | --- | --- | --- | --- | --- | --- | --- | --- | --- | --- | --- |
| COC(=O)C(CN)c1c[nH]c2ccc(OC)cc12 (centres undefined) | inactive | inactive | inactive | inactive | inactive | inactive | inactive | inactive | inactive | inactive | inactive | inactive | inactive | inactive |  |  |  |  |  |  |
| O=C(O)CCCC/C=C(\c1ccccc1)c1cccnc1 | inactive | inactive | inactive | inactive | inactive | inactive | inactive | inactive | inactive | inactive | inactive | inactive | inactive | inactive | inactive |  |  |  |  |  |
| CC1(C)S[C@@H]2[C@H](NC(=O)[C@@H](NC(=O)N3CCNC3=O)c3ccccc3)C(=O)N2[C@H]1C(=O)O | inactive | inactive |  | inactive | inactive |  |  |  | inactive | inactive | inactive | inactive | inactive | inactive | inactive | inactive |  |  |  |  |
| N[C@@H](Cc1cnc[nH]1)C(=O)O | inactive | inactive | inactive | inactive | inactive |  | inactive | inactive |  | inactive |  |  | inactive | inactive |  |  | inactive | inactive | inactive | inactive |
| CCCOC(=O)c1ccc(O)cc1 | inactive | inactive |  | inactive | inactive |  | inactive | inactive | inactive | inactive | 26.8 µM [activator] (active) and 24.5 µM [inconclusive] (active) | 21.1 µM (active) and 16.1 µM (active) | inactive | inactive |  | inactive and 68.6 µM (active) |  |  |  |  |
| CC(=O)[C@]1(O)Cc2c(O)c3c(c(O)c2[C@@H](O[C@H]2C[C@H](N)[C@H](O)[C@H](C)O2)C1)C(=O)c1ccccc1C3=O | 3.01 µM (active) | 21.1 nM (active) |  |  | 15 µM (active) | 0.119 µM (active) | 119 nM (active) |  | 4.77 µM [inconclusive] (active) |  | 3.38 µM [inconclusive] (active) |  | 3.35 µM (active) | 3.35 µM (active) |  | 0.0211 µM (active) | 3.38 µM (active) |  | inactive | 422 nM (active) |
| C=CC(N)CCC(=O)O (centres undefined) | inactive | inactive |  | inactive | inactive |  | inactive | inactive | inactive | inactive | inactive | inactive | inactive | inactive | inactive | inactive |  |  |  |  |
| COc1cc(/C=C/C(=O)CC(=O)/C=C/c2ccc(O)c(OC)c2)ccc1O | inactive | 8.41 µM (active) and 21.1 µM (active) and 17.3 µM (active) | 10.6 µM (active) and 26.6 µM (active) and 10.9 µM (active) | inactive and 43.9 µM (active) | inactive | 23.7 µM (active) and inactive and 13.8 µM (active) | 23.7 µM (active) and 17.3 µM (active) | inactive |  | inactive and 49.3 µM (active) | inactive | 23.7 µM (active) and inactive | inactive and 54.8 µM (active) | inactive and 48.9 µM (active) |  |  |  |  | inactive | 26.6 µM (active) and inactive and 13.8 µM (active) |
| c1ccc2cc3c4ccccc4c4ccccc4c3cc2c1 | inactive | inactive | inactive | inactive | inactive | inactive | inactive | inactive |  | inactive |  |  | inactive |  |  |  |  |  |  |  |
| CN(Cc1ccccc1)Cc1ccccc1 | inactive | inactive | inactive | inactive | inactive | inactive | inactive | inactive | inactive | inactive | inactive | inactive | inactive | inactive |  |  |  |  |  |  |
| O=c1[nH]c(=O)n([C@H]2C[C@H](O)[C@@H](CO)O2)cc1/C=C/Br | inactive | inactive | inactive | inactive | inactive | inactive | inactive | inactive |  | inactive |  |  | inactive | inactive |  |  |  |  |  |  |
| CCCCCCCCCCCCCCCCCCOCC(COP(=O)([O-])OCC[N+](C)(C)C)OC (centres undefined) | inactive | inactive |  | inactive | inactive |  |  | inactive | inactive | inactive | inactive | inactive | inactive | inactive | inactive | inactive |  |  |  |  |
| CC(CNC(=O)c1cccnc1)NC(=O)c1cccnc1 (centres undefined) | inactive | inactive | inactive | inactive | inactive | inactive | inactive | inactive |  | inactive |  |  | inactive | inactive |  |  |  |  |  |  |
| CO/N=C(\C(=O)N[C@@H]1C(=O)N2C(C(=O)O)=C(CSc3cnns3)CS[C@H]12)c1csc(N)n1 | inactive | inactive | inactive | inactive | inactive |  |  |  | inactive | inactive | inactive | inactive | inactive | inactive | inactive |  |  | inactive | inactive | inactive |
| C[S+](C)CCC(N)C(=O)O (centres undefined) | inactive | inactive | inactive | inactive | inactive | inactive | inactive | inactive | inactive | inactive | inactive | inactive | inactive | inactive | inactive |  |  |  |  |  |
| CO/N=C(\C(=O)N[C@@H]1C(=O)N2C(C(=O)[O-])=C(C[n+]3ccc(N)n3CCO)CS[C@H]12)c1csc(N)n1 | inactive | inactive |  | inactive | inactive | inactive |  |  |  | inactive |  |  | inactive | inactive |  | inactive |  |  |  |  |
| CC(=O)Oc1cc(C(F)(F)F)ccc1C(=O)O | inactive | inactive | inactive | inactive | inactive | inactive | inactive | inactive |  | inactive |  |  | inactive | inactive |  |  |  |  |  |  |
| CC(C)C[C@@H](NC(=O)[C@@H](O)[C@H](N)Cc1ccccc1)C(=O)O | inactive | inactive | inactive | inactive | inactive | 1.68 µM (active) | inactive | inactive |  |  | inactive | inactive | 2.37 µM (active) | inactive |  |  |  |  |  |  |
| CON=C1C[C@]2(C[C@@H]3C[C@@H](C/C=C(\C)C[C@@H](C)/C=C/C=C4\CO[C@@H]5[C@H](O)C(C)=C[C@@H](C(=O)O3)[C@]45O)O2)O[C@H](/C(C)=C/C(C)C)[C@H]1C | 7.56 µM (active) and 10.7 µM (active) | 13.3 µM (active) and 16.8 µM (active) | 10.6 µM (active) and 13.3 µM (active) | inactive | inactive | 5.31 µM (active) | 3.76 µM (active) and 5.31 µM (active) |  |  | 6.01 µM (active) and 23.9 µM (active) |  |  |  | inactive |  |  | 7.56 µM (active) |  |  | inactive |
| CC1(C)CCC(NC(=O)[C@@H](N)CCC(=O)O)CC1 | inactive | inactive | inactive | inactive | inactive | inactive | inactive | inactive | inactive | inactive | inactive | inactive | inactive | inactive |  |  | inactive | inactive | inactive | inactive |
| CC1(C)S[C@@H]2[C@H](N3C(=O)C(c4ccccc4)NC3(C)C)C(=O)N2[C@H]1C(=O)O (some centres undefined) | inactive | inactive | inactive | inactive | inactive | inactive | inactive | inactive | inactive | inactive | inactive | inactive | inactive | inactive | inactive |  |  |  |  |  |
| C(=C\c1ccncc1)/c1ccccc1 | inactive | inactive and 26.6 µM (active) | inactive and 26.6 µM (active) | inactive | inactive | inactive | inactive | inactive | inactive | inactive | inactive | 13.3 µM (active) | inactive | inactive and 21.1 µM (active) |  |  |  |  |  |  |
